From PubChem BioAssay (NCATS)
Values without a mark were called inactive. Records with an inconclusive call do not appear. Activity calls are given as the source filed them. Unless noted, the call rests on the fitted dose curve; in most records, active means well fitted curve in either direction with a large enough effect (not every such curve was filed as active); inconclusive means small, poorly fitted or top-dose-only effect, or another doubt; inactive means flat fitted curve, though single readings scatter.

Experiments:
[1] = target: Lysosomal acid glucosylceramidase (Homo sapiens) (UniProt P04062); test: Glucocerebrosidase-p2 (AID 348; in the data active means potency below about 10 µM; further: potency means the concentration at half of the fitted maximal effect); conditions: purified GBA, blue fluorogenic substrate, 40 min
Lysosomal acid glucosylceramidase (Homo sapiens), sequence (P04062 whole entry, looked up): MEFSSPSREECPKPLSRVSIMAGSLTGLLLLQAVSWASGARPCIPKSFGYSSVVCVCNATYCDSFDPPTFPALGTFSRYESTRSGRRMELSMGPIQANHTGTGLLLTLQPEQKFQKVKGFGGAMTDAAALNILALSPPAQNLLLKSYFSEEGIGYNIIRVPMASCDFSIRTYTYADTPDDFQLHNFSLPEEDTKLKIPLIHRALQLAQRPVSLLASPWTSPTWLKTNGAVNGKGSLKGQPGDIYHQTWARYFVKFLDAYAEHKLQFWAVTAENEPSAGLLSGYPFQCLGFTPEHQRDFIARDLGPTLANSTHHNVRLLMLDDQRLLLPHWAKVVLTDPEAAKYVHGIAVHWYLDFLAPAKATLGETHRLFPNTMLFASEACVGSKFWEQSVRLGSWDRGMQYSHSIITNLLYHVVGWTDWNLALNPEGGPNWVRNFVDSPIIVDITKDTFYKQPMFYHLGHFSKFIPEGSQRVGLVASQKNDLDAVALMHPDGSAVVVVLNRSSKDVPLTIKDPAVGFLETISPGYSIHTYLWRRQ
In short: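 Compounds titrated from 0.6 nM upwards against 0.2 nM enzyme in pH 5.9 citric acid/KH2PO4, taurocholate, tween-20; blue fluorogenic substrate 80 uM, 40 min room temperature, stopped and read Ex 365/Em 440 for AC50.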

[2] = AP1 Signaling Pathway (AID 357); conditions: ME-180 AP-1-bla reporter, EGF-induced, beta-lactamase ratio, 5 h; at 7.69 µM (top of the series) unless noted;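 further: ME-180 reporter cells stimulated with EGF at its EC50 level; on the % scale 0 is the no-effect control and ±100 the full control effect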
In short: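 Cells are seeded overnight, exposed to compound titrations and an EC50 level of EGF for 5 hours at 37 °C, then loaded with CCF4 dye for 2.5 hours. Beta-lactamase activity under the AP-1 element is read as a blue/green ratio.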

[3] = target: Cytochrome P450 1A2 (Homo sapiens) (UniProt P05177); test: p450-cyp1a2 (AID 410; calls by dose curve; further: potency means the concentration at half of the fitted maximal effect;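 on activity change, negative = inhibition: -100% = full effect of reference inhibitor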); conditions: recombinant CYP1A2, luciferin-ME demethylation, luminescence; series mostly up to 11.4 µM
Cytochrome P450 1A2 (Homo sapiens), sequence (P05177 whole entry, looked up): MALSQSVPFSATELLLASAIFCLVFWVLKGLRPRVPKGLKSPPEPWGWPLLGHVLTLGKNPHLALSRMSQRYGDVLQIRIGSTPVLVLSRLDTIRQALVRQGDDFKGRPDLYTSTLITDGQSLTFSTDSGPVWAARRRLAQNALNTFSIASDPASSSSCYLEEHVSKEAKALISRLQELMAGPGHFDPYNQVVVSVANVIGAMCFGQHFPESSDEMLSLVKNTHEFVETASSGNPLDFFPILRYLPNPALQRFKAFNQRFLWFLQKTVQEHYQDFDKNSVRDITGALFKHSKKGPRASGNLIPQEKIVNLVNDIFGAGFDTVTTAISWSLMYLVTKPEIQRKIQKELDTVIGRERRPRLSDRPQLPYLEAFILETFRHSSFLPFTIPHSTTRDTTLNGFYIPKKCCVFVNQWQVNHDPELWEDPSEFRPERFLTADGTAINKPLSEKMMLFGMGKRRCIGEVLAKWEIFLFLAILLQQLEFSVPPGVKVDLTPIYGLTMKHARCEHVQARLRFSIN
In short: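 Luminescent readout of luciferin formed from Luciferin-ME by human CYP1A2; data normalized against complete inhibition by 57 uM furafylline. Enzyme 20nM, substrate 100uM at Km, 100mM KPO4 buffer, 60 min reaction at room temperature.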

[4] = NFAT Signaling Pathway (AID 444); conditions: Jurkat NFAT-bla M1, carbachol, beta-lactamase ratio, 5 h; at 7.69 µM (top of the series) unless noted;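 further: carbachol stimulus at about its EC50 of 1 µM final; on the % scale 0 is the no-effect control and ±100 the full control effect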
In short: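 Jurkat cells with NFAT-driven β-lactamase reporter and co-expressed M1 receptor, stimulated with carbachol (final 1 uM, ~EC50), compound titration, 5 h at 37 °C. CCF4 loaded 1 h at RT; 460/530 nm ratio gave %activity and AC50.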

[5] = Stat Signaling Pathway (AID 446); conditions: ME-180 SIE beta-lactamase reporter, IL-6 stimulated, 5 h; at 7.69 µM (top of the series) unless noted;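 further: ME-180 cervical cancer cells given 40 pM IL-6 alongside compound; SIE-controlled beta-lactamase reporter measured as 460/530 nm FRET emission ratio; on the % scale 0 is the no-effect control and ±100 the full control effect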
In short: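 Screening format detects activators and inhibitors alike: ME-180 SIE-bla cells stimulated at 40 pM IL-6 for 5 hrs with compound, then dual-emission beta-lactamase read at 405 nm excitation.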

[6] = target: Mitogen-activated protein kinase 10 (Mus musculus) (UniProt Q61831); test: JNK3 AlphaScreen Assay (AID 530); conditions: JNK3 lysate, c-Jun phosphorylation; series mostly up to 57.1 µM;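 further: kinase came from lysate of stimulated human HepG2 cells; signal reports phosphorylation of biotinylated GST-cJun 1-79 at Ser73 with 10 µM ATP; on the % scale 0 is the no-effect control and ±100 the full control effect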
In short: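 Pre-activated (IL-1β/TNFα) JNK3 in HepG2 lysates phosphorylates biotin-GST-cJun(1-79), 10 uM ATP; anti-phospho-cJun(Ser73) AlphaScreen read at room temperature, pH 7.6 Tris buffer. Compounds pre-incubated 15 min as titrations.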

[7] = target: 3',5'-cyclic-AMP phosphodiesterase 4B (Homo sapiens) (UniProt Q07343); test: qHTS Assay for Inhibitors of PDE-IV (AID 607; active means well fitted activation curve with a large enough effect in the main read-out, with a control signal flat, not every such curve was filed as active; further: % of control where 0% means no effect); conditions: HEK293 ACTOne CNG channel cells, membrane potential fluorescence; series mostly up to 22.9 µM
3',5'-cyclic-AMP phosphodiesterase 4B (Homo sapiens), sequence (Q07343 whole entry, looked up): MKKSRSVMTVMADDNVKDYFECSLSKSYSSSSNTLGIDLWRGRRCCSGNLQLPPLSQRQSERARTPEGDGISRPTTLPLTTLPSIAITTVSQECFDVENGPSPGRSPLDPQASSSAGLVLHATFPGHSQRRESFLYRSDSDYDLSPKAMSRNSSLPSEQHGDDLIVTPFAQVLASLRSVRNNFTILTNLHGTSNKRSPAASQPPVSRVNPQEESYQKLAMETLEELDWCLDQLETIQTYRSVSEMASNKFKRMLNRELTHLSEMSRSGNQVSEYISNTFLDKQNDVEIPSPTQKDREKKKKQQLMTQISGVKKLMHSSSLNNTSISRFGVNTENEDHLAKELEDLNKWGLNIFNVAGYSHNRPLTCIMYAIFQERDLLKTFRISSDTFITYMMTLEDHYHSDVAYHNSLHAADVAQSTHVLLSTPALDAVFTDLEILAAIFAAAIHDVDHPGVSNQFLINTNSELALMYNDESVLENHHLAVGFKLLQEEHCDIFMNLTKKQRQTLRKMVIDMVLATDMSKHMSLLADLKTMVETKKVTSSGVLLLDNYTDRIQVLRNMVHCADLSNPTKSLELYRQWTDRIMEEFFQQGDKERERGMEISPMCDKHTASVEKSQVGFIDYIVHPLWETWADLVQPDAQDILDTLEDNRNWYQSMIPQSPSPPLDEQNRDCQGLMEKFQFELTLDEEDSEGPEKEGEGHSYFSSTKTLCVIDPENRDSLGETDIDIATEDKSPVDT
In short: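 The readout is membrane depolarisation from a cAMP-sensing CNG channel, detected with a potential dye at ex 535/em 590. Cells were HEK293-derived (endogenous PDE-IV) at 1000 cells/well, titrated up to 22.9 uM final.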

[8] = target: Luciferin 4-monooxygenase (Photinus pyralis) (UniProt P08659); test: Biochemical firefly luciferase enzyme assay for NPC (AID 624030; active means well fitted curve in the direction sought with a large enough effect; an effect the other way counts as inactive or inconclusive;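 further: purified P. pyralis luciferase at 10 nM with luciferin and ATP substrate; 0% = DMSO and -100% = full luciferase inhibition by PTC124 control; nearly all actives have a fitted effect of over 70% in size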); conditions: purified P. pyralis luciferase, luminescence, 5 min; series mostly up to 58.6 µM
Luciferin 4-monooxygenase (Photinus pyralis), sequence (P08659 whole entry, looked up): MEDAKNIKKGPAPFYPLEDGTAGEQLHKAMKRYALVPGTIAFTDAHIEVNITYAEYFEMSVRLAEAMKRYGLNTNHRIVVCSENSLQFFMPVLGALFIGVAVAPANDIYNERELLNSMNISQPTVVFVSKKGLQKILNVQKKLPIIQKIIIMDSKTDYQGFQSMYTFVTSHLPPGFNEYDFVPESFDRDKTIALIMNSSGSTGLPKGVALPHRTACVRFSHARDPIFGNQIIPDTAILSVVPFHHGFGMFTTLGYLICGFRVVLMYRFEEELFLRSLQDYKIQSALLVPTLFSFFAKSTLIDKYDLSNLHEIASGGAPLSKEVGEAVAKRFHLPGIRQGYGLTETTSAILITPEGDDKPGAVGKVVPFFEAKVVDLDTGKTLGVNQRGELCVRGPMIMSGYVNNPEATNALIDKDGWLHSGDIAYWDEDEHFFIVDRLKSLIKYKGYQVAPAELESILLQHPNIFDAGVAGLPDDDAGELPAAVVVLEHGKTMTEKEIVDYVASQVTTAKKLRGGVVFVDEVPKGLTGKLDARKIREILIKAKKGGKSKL
In short: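 Purified P. pyralis luciferase at 10 nM in 50 mM Tris Acetate (final), luminescence read within 5 minutes of enzyme addition to compounds. Activity normalised to PTC124 versus DMSO; concentration-response curves classed by r2, magnitude and activity.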

[9] = target: Glucocorticoid receptor (Homo sapiens) (UniProt P04150); test: GR-GFP Redistribution (AID 450;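 active means compounds whose dose series gives a full or clear partial fitted curve of increased nuclear translocation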; further: potency means the concentration at half of the fitted maximal effect); conditions: U2OS GR-GFP nuclear translocation, laser cytometry, 2 h
Glucocorticoid receptor (Homo sapiens), sequence (P04150 whole entry, looked up, the tested form may be a part): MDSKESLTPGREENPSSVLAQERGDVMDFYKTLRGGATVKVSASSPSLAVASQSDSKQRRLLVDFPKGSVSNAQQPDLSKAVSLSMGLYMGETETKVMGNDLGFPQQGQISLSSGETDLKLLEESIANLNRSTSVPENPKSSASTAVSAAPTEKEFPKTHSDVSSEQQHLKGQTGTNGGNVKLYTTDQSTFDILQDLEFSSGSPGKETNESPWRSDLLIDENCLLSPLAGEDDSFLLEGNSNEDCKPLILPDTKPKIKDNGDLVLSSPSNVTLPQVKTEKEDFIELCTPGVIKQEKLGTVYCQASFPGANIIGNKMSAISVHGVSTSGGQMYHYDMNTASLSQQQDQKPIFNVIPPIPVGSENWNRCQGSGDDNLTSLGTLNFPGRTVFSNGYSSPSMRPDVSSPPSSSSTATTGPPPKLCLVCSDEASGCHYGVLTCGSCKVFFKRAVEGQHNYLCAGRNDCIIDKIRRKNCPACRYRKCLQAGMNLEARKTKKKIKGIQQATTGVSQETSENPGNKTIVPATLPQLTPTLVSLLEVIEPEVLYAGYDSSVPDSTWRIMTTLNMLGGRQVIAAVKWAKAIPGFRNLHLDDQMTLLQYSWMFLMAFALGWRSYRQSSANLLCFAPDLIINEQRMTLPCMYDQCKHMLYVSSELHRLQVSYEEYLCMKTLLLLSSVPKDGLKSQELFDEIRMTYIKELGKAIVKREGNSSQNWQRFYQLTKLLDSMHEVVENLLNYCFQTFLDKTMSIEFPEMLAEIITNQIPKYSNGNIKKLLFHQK

[10] = target: Cytochrome P450 2C19 (Homo sapiens) (UniProt P33261); test: qHTS Assay for Inhibitors and Substrates of Cytochrome P450 2C19 (AID 899; active means well fitted curve in the direction sought with a large enough effect; an effect the other way counts as inactive or inconclusive; further: nearly all actives have a fitted effect of over 60% in size; further: potency means the concentration at half of the fitted maximal effect); conditions: recombinant CYP2C19, luciferin-H EGE luminescence; series mostly up to 11.4 µM
Cytochrome P450 2C19 (Homo sapiens), sequence (P33261 whole entry, looked up): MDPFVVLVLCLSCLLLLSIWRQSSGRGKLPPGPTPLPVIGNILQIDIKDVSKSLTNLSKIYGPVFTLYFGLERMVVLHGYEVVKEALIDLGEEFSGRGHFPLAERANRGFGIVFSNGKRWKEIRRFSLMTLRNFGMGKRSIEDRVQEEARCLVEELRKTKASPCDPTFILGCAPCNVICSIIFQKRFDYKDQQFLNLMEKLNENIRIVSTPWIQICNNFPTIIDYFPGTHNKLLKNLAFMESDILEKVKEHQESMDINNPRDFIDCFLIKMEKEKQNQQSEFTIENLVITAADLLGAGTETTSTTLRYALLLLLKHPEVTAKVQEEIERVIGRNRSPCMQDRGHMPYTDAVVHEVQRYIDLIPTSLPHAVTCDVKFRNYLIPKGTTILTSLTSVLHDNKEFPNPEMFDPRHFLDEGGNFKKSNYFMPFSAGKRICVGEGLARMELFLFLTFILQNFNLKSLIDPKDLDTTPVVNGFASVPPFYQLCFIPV
In short: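 Signal comes from luciferase acting on luciferin released by CYP2C19-mediated hydroxylation of Luciferin-H EGE, 10uM (KM). Assay mix: 5nM enzyme, 50mM KPO4; 60 min at 37C with NADPH regeneration. Data normalized against 57uM ketoconazole.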

[11] = target: Glucocorticoid receptor (Homo sapiens) (UniProt P04150); test: GR-EFC Redistribution (AID 451; calls by dose curve; further: potency means the concentration at half of the fitted maximal effect); conditions: CHO-K1 GR-EFC translocation, beta-gal luminescence, 2 h
In short: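 CHO-K1 cells expressing nuclear EA and GR-ED fragments of b-gal; compounds titrated up to 46 uM final, 2 h at 37 C. GR nuclear translocation read as complemented b-gal luminescence after 1 h RT detection.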

[12] = target: Cytochrome P450 3A4 (Homo sapiens) (UniProt P08684); test: qHTS Assay for Activators of Cytochrome P450 3A4 (AID 885; active means well fitted curve in the direction sought with a large enough effect; an effect the other way counts as inactive or inconclusive; further: nearly all actives have a fitted effect of over 65% in size); conditions: recombinant CYP3A4, Luciferin-PPXE luminescence, 60 min; series mostly up to 57.1 µM
Cytochrome P450 3A4 (Homo sapiens), sequence (P08684 whole entry, looked up): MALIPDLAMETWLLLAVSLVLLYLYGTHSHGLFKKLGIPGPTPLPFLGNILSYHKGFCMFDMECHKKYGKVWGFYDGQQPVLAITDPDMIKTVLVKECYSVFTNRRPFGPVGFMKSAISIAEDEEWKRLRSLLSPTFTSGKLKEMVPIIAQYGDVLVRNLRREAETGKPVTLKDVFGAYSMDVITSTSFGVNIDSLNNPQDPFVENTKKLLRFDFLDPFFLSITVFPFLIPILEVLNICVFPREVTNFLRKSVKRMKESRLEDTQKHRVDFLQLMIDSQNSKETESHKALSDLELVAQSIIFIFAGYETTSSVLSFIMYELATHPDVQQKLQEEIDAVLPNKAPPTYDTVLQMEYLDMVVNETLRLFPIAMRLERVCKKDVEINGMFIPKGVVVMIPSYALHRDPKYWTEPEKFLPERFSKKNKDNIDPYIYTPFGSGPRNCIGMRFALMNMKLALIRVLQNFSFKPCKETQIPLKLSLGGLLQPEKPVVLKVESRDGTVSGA
In short: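 Steps: enzyme/substrate mix dispensed; compound added, 10 min RT; NADPH regeneration solution added, 60 min RT; luciferin detection buffer stops reaction; 20 min later luminescence measured.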

[13] = target: Cytochrome P450 2D6 (Homo sapiens) (UniProt P10635); test: qHTS Assay for Inhibitors and Substrates of Cytochrome P450 2D6 (AID 891; active means well fitted curve in the direction sought with a large enough effect; an effect the other way counts as inactive or inconclusive; further: potency means the concentration at half of the fitted maximal effect; nearly all actives have a fitted effect of over 60% in size); conditions: recombinant CYP2D6, luciferin-ME EGE luminescence; series mostly up to 11.4 µM
Cytochrome P450 2D6 (Homo sapiens), sequence (P10635 whole entry, looked up): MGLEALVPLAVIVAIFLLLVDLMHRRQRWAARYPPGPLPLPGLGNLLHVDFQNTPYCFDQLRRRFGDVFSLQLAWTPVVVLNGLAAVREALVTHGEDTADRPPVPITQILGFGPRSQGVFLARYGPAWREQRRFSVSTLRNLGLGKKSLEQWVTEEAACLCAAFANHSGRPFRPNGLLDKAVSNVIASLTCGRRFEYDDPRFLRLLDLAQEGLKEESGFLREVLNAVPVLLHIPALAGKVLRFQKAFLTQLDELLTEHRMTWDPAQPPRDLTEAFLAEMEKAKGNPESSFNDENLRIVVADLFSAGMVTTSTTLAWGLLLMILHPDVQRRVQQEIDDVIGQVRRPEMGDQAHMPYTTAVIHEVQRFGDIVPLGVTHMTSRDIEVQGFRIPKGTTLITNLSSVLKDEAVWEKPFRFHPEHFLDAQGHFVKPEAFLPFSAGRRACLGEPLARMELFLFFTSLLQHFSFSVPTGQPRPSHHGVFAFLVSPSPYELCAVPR
In short: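 Human CYP2D6 (5 nM) with 30 uM Luciferin-ME EGE (at Km) in 100 mM KPO4, compound preincubated 10 min, then NADPH regeneration system for 60 min at room temperature. Luciferin read by luminescence; normalized to 1.43 uM quinidine.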

[14] = qHTS Assay for Identification of Small Molecule Agonists for Hypoxia Response Element Signaling Pathway (AID 914; active means well fitted activation curve with a large enough effect in the signal ratio, with a control signal flat, not every such curve was filed as active; the % refers to the signal ratio; further: % of control where 0% means no effect); conditions: ME-180 (cervical carcinoma) HRE-bla reporter, beta-lactamase ratio, CoCl2, 17 h; hits give high values
In short: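 Reporter activity (beta-lactamase, CCF4 460nm/530nm ratio) in HRE-bla ME-180 cells is recorded after 17 h compound exposure with EC50 CoCl2 at 37 degrees Celsius. AC50 values come from titration data.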

[15] = target: Cytochrome P450 3A4 (Homo sapiens) (UniProt P08684); test: qHTS Assay for Inhibitors and Substrates of Cytochrome P450 3A4 (AID 884; active means well fitted curve in the direction sought with a large enough effect; an effect the other way counts as inactive or inconclusive; further: potency means the concentration at half of the fitted maximal effect; nearly all actives have a fitted effect of over 50% in size); conditions: recombinant CYP3A4, Luciferin-PPXE luminescence; series mostly up to 57.1 µM
In short: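 20 nM human CYP3A4 with 25 uM Luciferin-PPXE (at KM) in 200 mM KPO4, preincubated 10 min with compound; NADPH regeneration started a 60 min RT reaction. Luciferin detected by luminescence, normalized to 57 uM ketoconazole as full inhibition.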

[16] = target: Tyrosyl-DNA phosphodiesterase 1 (Homo sapiens) (UniProt Q9NUW8); test: Confirmation Assay for Inhibitors of Tyrosyl-DNA Phosphodiesterase (TDP1) (AID 489007; active means well fitted curve in the direction sought with a large enough effect; an effect the other way counts as inactive or inconclusive; further: potency means the concentration at half of the fitted maximal effect; nearly all actives have a fitted effect of over 40% in size); conditions: recombinant human TDP1 enzymatic activity, dose-response
In short: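 Tdp1 1 nM + cpd, 15 min RT; add biotin/phosphotyrosine-FITC oligo 15 nM, 5 min RT; add AS donor/acceptor beads 10 ug/ml, 10 min RT; read AlphaScreen. No-enzyme wells = max signal.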

O=c1[nH]cnc2[nH]cc(CN3CCCCC3)c12
Potency [1]: > 11.4 µM | activity change, negative = inhibition [2]: 2.74% | Potency [3]: inactive | activity change, negative = inhibition [4]: 3.17% | activity, negative = inhibition [5]: 0.346% | activity change, negative = inhibition [6]: 0.447% [at 11.4 µM] | outcome [7]: inactive | outcome [8]: inactive

C[C@@]12CC[C@H](O)C[C@@H]1CC[C@@H]1[C@@H]2CC[C@@]2(C)[C@@H](C3=CC(=O)OC3)[C@H](O)C[C@]12O
Potency [1]: > 11.4 µM | activity change, negative = inhibition [2]: 15.5% | Potency [3]: inactive | activity, negative = inhibition [5]: 8.74% | Potency [9]: > 46 µM | activity change, negative = inhibition [6]: 1.8% [at 11.4 µM] | outcome [7]: inactive | Potency [10]: inactive

C[C@H](CC(C#N)(c1ccccc1)c1ccccc1)N1CCCCC1
Potency [1]: > 11.4 µM | activity change, negative = inhibition [2]: 17% | activity change, negative = inhibition [3]: 7.1% [at 2.29 µM] | activity, negative = inhibition [5]: 2.01% | Potency [9]: > 46 µM | Potency [11]: > 9.22 µM | activity change, negative = inhibition [6]: 1.28% [at 11.4 µM] | outcome [7]: inactive | activity change, positive = activation [12]: -53% [at 11.4 µM] | Potency [13]: 2.51 µM (active) | activation [14]: 4.33%

NC(N)=NCCN=C(N)N
Potency [1]: > 11.4 µM | activity change, negative = inhibition [2]: 1.56% | Potency [3]: inactive | activity change, negative = inhibition [4]: -0.323% | Potency [9]: > 46 µM | Potency [11]: > 9.22 µM | activity change, negative = inhibition [6]: 1.78% [at 11.4 µM] | outcome [7]: inactive

O=S(=O)(O)/C(=C\c1ccccc1)c1ccccc1 (tested in a mixture with another compound)
Potency [1]: > 11.4 µM | activity change, negative = inhibition [2]: 4.77% | activity change, negative = inhibition [3]: -29% [at 2.29 µM] | activity change, negative = inhibition [4]: 11.5% | activity, negative = inhibition [5]: 7.2% | outcome [7]: inactive

O=C(CCN1CC2CCC(CC2)C1)c1cccs1
Potency [1]: > 11.4 µM | activity change, negative = inhibition [2]: 17.2% | Potency [3]: 5.01 µM (active) | activity, negative = inhibition [5]: 1.61% | Potency [9]: > 46 µM | activity change, negative = inhibition [6]: 0.402% [at 11.4 µM] | Potency [13]: 2 µM (active)

CC(C)=C[C@H]1[C@@H](C(=O)OCc2cc3c(cc2Cl)OCO3)C1(C)C
Potency [1]: > 11.4 µM | activity change, negative = inhibition [2]: -2.25% | Potency [3]: 0.794 µM (active) | activity, negative = inhibition [5]: 0.513% | Potency [9]: > 46 µM | Potency [11]: > 9.22 µM | outcome [7]: inactive | Potency [15]: 0.316 µM (active) | activity change, positive = activation [12]: -75% [at 11.4 µM] | Potency [10]: 1.58 µM (active)

O=[N+]([O-])c1cc(-c2ccc([As](=O)(O)O)cc2)ccc1[As](=O)(O)O
Potency [1]: > 11.4 µM | activity change, negative = inhibition [2]: 3.12% | activity change, negative = inhibition [3]: -10.9% [at 2.29 µM] | activity, negative = inhibition [5]: 1.81% | Potency [9]: > 46 µM | Potency [11]: > 9.22 µM | activity change, negative = inhibition [6]: 2.81% [at 11.4 µM] | activation [14]: 1.51% | Potency [16]: 89.1 µM (active)

CN[C@H](Cc1ccccc1)c1cccc(OC)c1O
Potency [1]: > 11.4 µM | activity change, negative = inhibition [2]: 4.57% | Potency [3]: inactive | activity change, negative = inhibition [4]: 10.1% | activity, negative = inhibition [5]: -6.4% | Potency [9]: > 46 µM | activity change, negative = inhibition [6]: 1.41% [at 11.4 µM] | outcome [7]: inactive | Potency [13]: 0.0398 µM (active) | Potency [10]: 2 µM (active)

CCOC(=O)[C@@H]1[C@@H]2c3ccccc3-c3ccccc3[C@H]2C[C@H]1O
Potency [1]: > 11.4 µM | activity change, negative = inhibition [2]: -11.4% | Potency [3]: 0.631 µM (active) | activity change, negative = inhibition [4]: 2.27% | Potency [9]: > 46 µM | Potency [11]: > 9.22 µM | outcome [7]: inactive | Potency [10]: 2 µM (active)

COc1cc2ccccc2c2cc([N+](=O)[O-])oc12
Potency [1]: > 11.4 µM | activity change, negative = inhibition [2]: 3.54% | Potency [3]: 0.126 µM (active) | activity, negative = inhibition [5]: 16.1% | Potency [9]: > 46 µM | Potency [11]: > 9.22 µM | activity change, negative = inhibition [6]: 16.5% [at 11.4 µM]

CCCOC(=O)[C@@H]1[C@@H](C(=O)O)[C@H]2CC[C@@H]1O2
Potency [1]: > 11.4 µM | activity change, negative = inhibition [2]: 5.41% | activity change, negative = inhibition [4]: -0.63% | activity, negative = inhibition [5]: 8.61% | Potency [9]: > 46 µM | Potency [11]: > 9.22 µM | activity change, negative = inhibition [6]: 6.67% [at 11.4 µM]
